Measured values from PubChem BioAssay (NCATS).
Inconclusive results are not listed. Active and inactive are the calls of the source. Calls follow the shape of the dose curve; as a rule, active = well fitted curve in the direction sought with a large enough effect; inconclusive = small, poorly fitted or top-dose-only effect, or another doubt; inactive = no such curve, though single readings can be large; an effect the other way counts as inactive or inconclusive.

Tests used:
[1] = qHTS for Inhibitors of Plasmodium falciparum (DD2) proliferation (AID 504314);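 also: parasite DNA measured by SYBR Green fluorescence after red cell lysis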
Summary of the method: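 Fluorescence read-out (ex 485/em 535 nm) of SYBR Green-stained parasite DNA quantifies intraerythrocytic growth. Cultures at 0.3% parasitemia and 2.5% hematocrit were treated for 72 h; data normalized to DMSO and 0.29 uM artemisinin wells.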

[2] = qHTS for Inhibitors of Plasmodium falciparum (GB4) proliferation (AID 504315); also: nearly all actives have a fitted effect of over 50% in size
Summary of the method: (§1)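 Erythrocytes infected with P. falciparum line (0.3% parasitemia, 2.5% hematocrit final) incubated with compounds 72 h at 37 °C, 5% CO2; SYBR Green lysis buffer added, fluorescence read next day. Normalized to 0.29 uM artemisinin and DMSO.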

[3] = qHTS for Inhibitors of Plasmodium falciparum (7G8) proliferation (AID 504316); also: series mostly up to about 6.7 µM; nearly all actives have a fitted effect of over 65% in size
Summary of the method: as §1

[4] = qHTS for Inhibitors of Plasmodium falciparum (HB3) proliferation (AID 504318); also: nearly all actives have a fitted effect of over 60% in size
Summary of the method: as §1

[5] = qHTS for Inhibitors of Plasmodium falciparum (CP250) proliferation (AID 504320)
Summary of the method: as §1

Measured: Potency

COC(=O)CCC(=O)OC1(C)C(=O)C=C2C=C(C3CC3)N(CCc3ccccn3)C=C2C1=O (stereo not drawn)
inactive: [1]

COC/C=C/C1=CC2=CC(=O)C(C)(OC(=O)c3cnc4ccccc4n3)C(=O)C2=CN1Cc1ccco1 (stereo not drawn)
not listed: [5]
inactive: all other assays above

CC#CCN1c2ccccc2[C@]23C[C@@H](C(=O)OC)N(C(=O)CC(C)C)C2=NC(C(=O)OC)=C(C(=O)OC)[C@H]13
inactive: all assays above

COC(=O)C1=C(C(=O)OC)[C@@H]2Nc3ccccc3[C@@]23C[C@@H](C(=O)OC)N(C(=O)c2ccco2)C3=N1
inactive: [1] | [2] | [3]

CC1(OC(=O)C2CCCC2)C(=O)C=C2C=C(c3ccsc3)N(c3ccc(CO)cc3)C=C2C1=O (stereo not drawn)
not listed: [5]
inactive: all other assays above

COC(=O)[C@H]1[C@H](CCc2ccccc2)NC(=O)N(Cc2ccccc2)[C@@H]1C
inactive: all assays above

COC(=O)CCCC1=CC2=C(c3ccccc3)C(=O)C(C)(OC(=O)C3CCCC3)C(=O)C2=CN1CC(C)C (stereo not drawn)
inactive: all assays above

COC/C=C/C1=CC2=CC(=O)C(C)(OC(=O)c3cnc4ccccc4n3)C(=O)C2=CN1c1ccc(OC)cc1 (stereo not drawn)
inactive: [1] | [2]

CCOC(=O)[C@@]1([C@@H](NC(=O)OC)c2cccc(F)c2)CCCC1=O
inactive: all assays above

C[C@H]1Cc2c(-c3ccccc3)nc3c(c2CO1)CN(C(=O)c1cc(I)ccc1F)CC3
inactive: [1] | [2]

CCN1C(=O)N[C@@H](c2cccc(C(F)(F)F)c2)C(C(=O)OC)=C1C
not listed: [5]
inactive: all other assays above

COCC(=O)N1CCc2nc(COc3ccccc3)c3c(c2C1)CO[C@@H](C)C3
inactive: all assays above

CCCCC1=CC2=CC(=O)C(C)(OC(=O)CC)C(=O)C2=CN1C1CCCC1 (stereo not drawn)
not listed: [5]
inactive: all other assays above

COC(=O)CCC(=O)OC1(C)C(=O)C2=CN(CCCCO)C(c3ccc(OC)cc3)=CC2=C(Br)C1=O (stereo not drawn)
inactive: [1] | [2] | [3]

CCOC(=O)OC[C@H]1O[C@H](c2ccccc2)C=C[C@H]1OC(=O)OCC
not listed: [5]
inactive: all other assays above

CCN1C(=O)N[C@@H](c2cccs2)C(C(=O)OC)=C1C
inactive: all assays above

C=CCOC(=O)C(C(C)=O)[C@@H](NC(=O)OC)c1cccc(C(F)(F)F)c1 (stereo partly drawn)
inactive: all assays above

COC(=O)C1=C(C(=O)OC)[C@@H]2N(C)c3ccccc3[C@@]23C[C@@H](CO)N(C(=O)c2cc(C)oc2C)C3=N1
not listed: [5]
inactive: all other assays above

COC(=O)C1=C(C(=O)OC)[C@@H]2N(C)c3ccc(OC)cc3[C@@]23C[C@@H](C(=O)OC)N(S(=O)(=O)c2ccc(C)cc2)C3=N1
inactive: [1]

CC1(OC(=O)CCc2ccccc2)C(=O)C=C2C=C(c3ccc(C#N)cc3)N(Cc3ccco3)C=C2C1=O (stereo not drawn)
inactive: [1] | [2] | [3]

CCOC(=O)CN1C(=O)N[C@@H](CCc2ccccc2)C(C(=O)OC)=C1C
inactive: all assays above

COC(=O)N[C@@H](c1cccc(C)c1)C(C(C)=O)C(=O)OC (stereo partly drawn)
inactive: all assays above

COC(=O)[C@H]1[C@@H](C)N(Cc2ccccc2)C(=O)N[C@H]1c1cccc(C(F)(F)F)c1
inactive: all assays above

COC(=O)C1=C(C(=O)OC)[C@@H]2N(C)c3ccc(OC)cc3[C@@]23C[C@@H](C(=O)OC)N(C(C)=O)C3=N1
inactive: all assays above

CCOC(=O)CN1C(=O)N[C@@H](c2cccc(C(F)(F)F)c2)C(C(C)=O)=C1C
inactive: all assays above

CCCCC1=CC2=CC(=O)C(C)(OC(=O)CC)C(=O)C2=CN1CCc1ccc(Br)cc1 (stereo not drawn)
not listed: [4]
inactive: all other assays above

CC[C@@H](C)CN1C(=O)N[C@@H](c2ccccc2)C(C(C)=O)=C1C
inactive: all assays above
